The text below walks through data of ChEMBL document CHEMBL1201862, “PubChem BioAssay data set” (2004).

Hit rate of the full screen: of about 400,000 compounds, about 1,900 (0.47%) were called active. Another 14% or so got no clear call; they are omitted. No rule for the calls is given here. The sample as a whole holds a higher share of actives than the screen did.

This assay deals with Ataxin-2 (Homo sapiens) (UniProt Q99700). Description: qHTS for Inhibitors of ATXN expression. Format: functional. For orientation: Quantitative high-throughput screening tests each substance at several concentrations.
Sequence of Ataxin-2 (Homo sapiens) (Q99700 whole entry): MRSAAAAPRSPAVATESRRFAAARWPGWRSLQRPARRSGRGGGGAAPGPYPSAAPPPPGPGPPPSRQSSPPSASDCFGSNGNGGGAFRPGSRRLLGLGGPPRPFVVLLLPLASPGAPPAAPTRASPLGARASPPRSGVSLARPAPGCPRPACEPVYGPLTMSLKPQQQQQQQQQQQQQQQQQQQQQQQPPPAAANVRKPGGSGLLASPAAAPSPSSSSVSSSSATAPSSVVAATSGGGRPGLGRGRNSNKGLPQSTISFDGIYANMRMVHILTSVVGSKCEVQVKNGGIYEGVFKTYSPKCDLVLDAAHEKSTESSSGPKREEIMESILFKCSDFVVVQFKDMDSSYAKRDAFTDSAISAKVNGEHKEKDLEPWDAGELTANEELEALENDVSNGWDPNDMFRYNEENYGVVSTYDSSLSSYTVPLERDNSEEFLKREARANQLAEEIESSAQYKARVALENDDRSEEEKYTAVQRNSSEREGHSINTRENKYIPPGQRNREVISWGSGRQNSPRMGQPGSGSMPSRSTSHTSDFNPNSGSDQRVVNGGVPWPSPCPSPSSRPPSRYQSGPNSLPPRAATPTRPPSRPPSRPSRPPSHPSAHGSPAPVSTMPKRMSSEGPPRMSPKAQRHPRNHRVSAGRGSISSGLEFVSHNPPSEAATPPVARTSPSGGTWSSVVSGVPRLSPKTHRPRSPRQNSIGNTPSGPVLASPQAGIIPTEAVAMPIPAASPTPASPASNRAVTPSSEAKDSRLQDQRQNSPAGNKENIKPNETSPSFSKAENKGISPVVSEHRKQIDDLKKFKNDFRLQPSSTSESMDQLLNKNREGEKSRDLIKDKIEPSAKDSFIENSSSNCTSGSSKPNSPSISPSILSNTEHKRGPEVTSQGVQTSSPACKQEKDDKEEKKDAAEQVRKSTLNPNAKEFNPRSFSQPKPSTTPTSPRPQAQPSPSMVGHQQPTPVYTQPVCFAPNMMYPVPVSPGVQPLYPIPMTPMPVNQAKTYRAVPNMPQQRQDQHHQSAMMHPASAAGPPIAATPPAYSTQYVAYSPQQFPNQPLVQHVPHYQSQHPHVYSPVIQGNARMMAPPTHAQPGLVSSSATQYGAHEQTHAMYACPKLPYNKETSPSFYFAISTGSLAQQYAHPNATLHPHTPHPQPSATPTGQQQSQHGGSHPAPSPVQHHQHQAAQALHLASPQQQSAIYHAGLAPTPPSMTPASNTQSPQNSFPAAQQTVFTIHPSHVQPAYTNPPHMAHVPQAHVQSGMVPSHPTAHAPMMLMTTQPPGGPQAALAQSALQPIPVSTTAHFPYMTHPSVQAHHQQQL
For `O=c1ccc2cc(OC3O[C@H](CO)[C@@H](O)[C@H](O)[C@H]3O)c(O)cc2o1` (stereo partly specified), the Potency result is “inactive”.

`Clc1ccc2c(c1)C(OC1CN3CCC1CC3)c1ccccc1CS2` (stereo unspecified): the Potency is 28.2 µM (active).

`COc1ccc(C(c2nnnn2-c2ccc(OC)cc2)N2CCC3(CC2)C(=O)NCN3c2ccccc2)cc1` (stereo unspecified): the Potency is 35.5 µM (active).

With `CCOCCSc1nc2c(c(-c3cccs3)c1C#N)CC/C2=C/c1cccs1`, the Potency entry was “inactive”.

Take `Cc1cc(=O)oc2cc3c(cc12)CCCN3`: the Potency entry was “inactive”.

Consider `O=C1NCN(c2ccccc2)C12CCN(C(c1cccc3ccccc13)c1nnnn1Cc1ccccc1)CC2` (stereo unspecified), for which the Potency is 39.8 µM (active).

With `Cn1c(=O)oc2cc(NC(=O)CCl)ccc21`, the Potency is 31.6 µM (active).

On to `CC1=CC2/C=C(\C)CCC(O)C(O)/C=C/C(=O)C23C(=O)NC(CC(C)C)C3C1C` (stereo unspecified), for which the Potency was 3.77 µM (active).

With `Cc1cc(/C=C2\C(=O)NC(=O)N(Cc3ccccc3Cl)C2=O)c(C)n1-c1ccc(C(=O)O)cc1`, the Potency entry was “inactive”.

For `O=C(Nc1cccc(C(F)(F)F)c1)C1CCCN1S(=O)(=O)c1cccc2nsnc12` (stereo unspecified), the Potency was 22.4 µM (active).

For the molecule `COc1ccc(Nc2nc(N)nc(CSc3nc4ccccc4s3)n2)cc1`, the Potency is 39.8 µM (active).

For `CN1CC[C@@]2(C)c3cc(O)ccc3N(C)C12` (stereo partly specified), the Potency was 28.2 µM (active).

Turning to `CN(Cc1ccc(OC(F)F)cc1)Cc1nc(O)c2cc(Br)cc(Br)c2n1`, the Potency entry is “inactive”.

Turning to `CCCN1CCc2cccc3c2[C@H]1Cc1ccc(O)c(O)c1-3`, the Potency was 35.5 µM (active).

Turning to `CCCCn1c(N)c(C(=O)OCCOC)c2nc3ccccc3nc21`, the Potency result is “inactive”.

For the molecule `C=CCNC(=O)c1c(N)n(Cc2ccco2)c2nc3ccccc3nc12`, the Potency result was “inactive”.

On to `COc1ccccc1N1CCN(C(=O)c2cc3c(-c4ccccc4F)nn(C)c3s2)CC1`, for which the Potency is 35.5 µM (active).

For the molecule `c1ccc(-c2cc(-c3ccccc3)[n+](-c3ccccc3)c(-c3ccccc3)c2)cc1`, the Potency is 25.1 µM (active).

For the molecule `O=c1[nH]c2ccccc2n1C1CCN(CCCC(c2ccc(F)cc2)c2ccc(F)cc2)CC1`, the Potency is 31.6 µM (active).

Turning to `O=C(c1ccc(C(F)(F)F)cc1)C1CCCN(Cc2ccncc2)C1` (stereo unspecified), the Potency entry is “inactive”.

As to `C=CC[N+]1(C)C2CCC1CC(O)C2` (stereo unspecified), the Potency result is “inactive”.

With `Nc1ccc2c(c1)Cc1cc([N+](=O)[O-])ccc1-2`, the Potency result is “inactive”.

Consider `CC(=O)O[C@H]1CCC2C3CCC4=CC(=O)CCC4=C3C=C[C@@]21C` (stereo partly specified), for which the Potency result was “inactive”.

As to `O=C1NC(=S)NC(=O)C1=NNc1ccc2c(c1)OCCO2`, the Potency is 44.7 µM (active).

Regarding `Cc1cc2c(C(F)(F)F)cc(=O)oc2c2c1NCCC2`, the Potency result is “inactive”.

For `CCOC(=O)[C@]12Cc3cc(OC)ccc3[C@H]1N(CCC(=O)OC)C(=O)c1cc(OC)ccc12`, the Potency was 28.2 µM (active).

On to `COc1cc2c3c(c1OC)Oc1ccc(cc1)C[C@H]1c4c(cc(OC)c(OC)c4Oc4ccc(cc4)C[C@@H]3N(C)CC2)CCN1C`, for which the Potency is 15.8 µM (active).

With `CN1C(=O)/C(=C/c2cccn2-c2ccc3ccccc3c2)C(=O)NC1=S`, the Potency is 39.8 µM (active).

Consider `Cc1ccc(C(=O)N[C@@H](C)CN2C3=NC[C@H](Cc4ccccc4)N3C[C@H]2Cc2ccc(O)cc2)cc1Br`, for which the Potency was 22.4 µM (active).

In the case of `Nc1c(C(=O)NCC2CCCO2)c2nc3ccccc3nc2n1Cc1ccco1` (stereo unspecified), the Potency entry was “inactive”.

In the case of `Cc1nc2cc(OC(=O)N(C)Cc3cccc(-c4ccncc4)c3)ccc2s1`, the Potency was 39.8 µM (active).

As to `COc1ccc2cc1Oc1ccc(cc1)C[C@H]1c3cc(c(OC)cc3CCN1C)Oc1c(O)c(OC)cc3c1[C@H](C2)N(C)CC3`, the Potency is 20 µM (active).

Consider `CCOC(=O)c1c(N)n(Cc2ccco2)c2nc3ccccc3nc12`, for which the Potency result is “inactive”.

In the case of `COCCNC(=O)c1c(NC(=O)c2ccco2)n(Cc2ccccc2)c2nc3ccccc3nc12`, the Potency result was “inactive”.

`CC(=O)OC1C2(CC3N4C(=O)C5(CO)SSC4(CC31O)C(=O)N5C)OC(C)C(C)(C)C2=O` (stereo unspecified): the Potency was 2.38 µM (active).

Take `Clc1ccc(COC(Cn2ccnc2)c2ccc(Cl)cc2Cl)cc1` (stereo unspecified): the Potency was 39.8 µM (active).

For `Fc1cccc(F)c1CN1CCN(c2ccc(Cl)cc2)CC1`, the Potency result was “inactive”.

On to `Cc1cc(C=C2C(=O)NC(=S)NC2=O)c(C)n1-c1ccc2c(c1)OCO2`, for which the Potency was 39.8 µM (active).

With `C=C1C(=O)OC2CC3(C)OC3CCC(C)=CC(OC(C)=O)C12` (stereo unspecified), the Potency was 33.6 µM (active).

Take `C[C@@H]1O[C@H](O[C@H]2C[C@@H](O)[C@@]3(CO)[C@H]4[C@@H](O)C[C@]5(C)[C@@H](C6=CC(=O)OC6)CC[C@]5(O)[C@H]4CC[C@]3(O)C2)[C@@H](O)[C@H](O)[C@@H]1O`: the Potency was 0.0891 µM (active).

In the case of `COc1ccc2c(c1)NP(=S)(Oc1ccccc1)N2` (stereo unspecified), the Potency entry was “inactive”.

With `Oc1nc2ccccc2n1C1CCN(C(c2cc3ccccc3o2)c2nnnn2Cc2ccccc2)CC1` (stereo unspecified), the Potency was 10 µM (active).

For `CC(C)(C)C(=O)c1cn(Cc2ccccc2)c2ccccc12`, the Potency result is “inactive”.

As to `COC1CCC(OC2CC(C3(C)CCC4(CC(O)C(C)C(C(C)/C=C(\C)C(=O)C(C)CC(C)C(=O)O)O4)O3)OC3(OC(C4OC(O)(CO)C(C)CC4C)CC3C)C2C)OC1C` (stereo unspecified), the Potency was 0.562 µM (active).

In the case of `C[C@@H]1O[C@H](O[C@@H]2CC[C@@]3(C=O)[C@H]4CC[C@@]5(C)[C@@H](C6=CC(=O)OC6)CC[C@@]5(O)[C@@H]4CC[C@]3(O)C2)C[C@H](O)[C@@H]1O`, the Potency is 3.55 µM (active).

For `Cc1cccc(C)c1-n1nnnc1C(c1cccs1)N1CCC(n2c(O)nc3ccccc32)CC1` (stereo unspecified), the Potency is 20 µM (active).

Turning to `O=C(c1ccccc1)C(CN1CCCC1)c1ccccc1` (stereo unspecified), the Potency is 25.1 µM (active).

Take `COc1ccc2c3c([nH]c2c1)C(C)=NCC3`: the Potency result is “inactive”.

Take `CCOc1c(Cl)cc(CNCCc2c[nH]c3ccccc23)cc1OC`: the Potency is 20 µM (active).

With `CCCCCc1nc2c(c(=O)c3ccccc3n2C)c(=O)n1C1CCCCCC1`, the Potency was 31.6 µM (active).

As for `O=C(NN1C(=O)C2C3C=CC(C4CC34)C2C1=O)c1cccc(Br)c1` (stereo unspecified), the Potency entry is “inactive”.

With `Cc1cc(=O)oc2cc(OCC(=O)N3CCN(C(C)c4ccccc4)CC3)c(Cl)cc12` (stereo unspecified), the Potency result was “inactive”.

Turning to `Nc1ccc2c3c(cccc13)-c1ccccc1-2`, the Potency result was “inactive”.

For `O=C1NC(=O)C(=Cc2ccc(-c3ccccc3[N+](=O)[O-])o2)C(=O)N1`, the Potency result is “inactive”.

Regarding `O=C(Nc1c(Cl)cccc1Cl)Oc1cccc2cccnc12`, the Potency result is “inactive”.

Turning to `CCCCn1nnnc1C(c1cccs1)N1CCC2(CC1)C(=O)NCN2c1ccccc1` (stereo unspecified), the Potency is 31.6 µM (active).

For `COc1ccc(-c2c/c(=N\CCC(=O)O)c3cc(C)ccc3o2)cc1`, the Potency result was “inactive”.

Consider `COCCCn1c(N)c(C(=O)OC(C)COC)c2nc3ccccc3nc21` (stereo unspecified), for which the Potency entry was “inactive”.

With `CCOC(=O)c1c(C)n(Cc2ccccc2)c2ccc(OCC(O)CNC(C)(C)C)cc12` (stereo unspecified), the Potency was 25.1 µM (active).

`Cc1ccccc1NC(=NCCCN1CC1)Nc1ccccc1C`: the Potency is 9.47 µM (active).

For the molecule `CCCCCCCCn1sccc1=O`, the Potency was 25.1 µM (active).

On to `COc1ccccc1OCCCn1cc(C=O)c2ccccc21`, for which the Potency entry is “inactive”.

For `O=C(NCC1=C(c2ccc3ccccc3c2)C[C@@H]2CC[C@H]1N2Cc1ccco1)c1ccc([N+](=O)[O-])cc1`, the Potency is 31.6 µM (active).

As to `COc1ccc(C(=O)C2CCCN(Cc3cnc(C)s3)C2)c(OC)c1` (stereo unspecified), the Potency result was “inactive”.

For the molecule `C=C1C(=O)O[C@@H]2C[C@@H](C)[C@@H]3C=CC(=O)[C@@]3(C)[C@@H](OC(=O)CC(=O)O[C@H]3[C@@H]4C(=C)C(=O)O[C@@H]4C[C@@H](C)[C@@H]4C=CC(=O)[C@]43C)[C@H]12`, the Potency is 0.562 µM (active).

On to `O=C(c1cccn2c(=O)c3cc(Br)ccc3nc12)N1CCC2(CC1)OCCO2`, for which the Potency entry is “inactive”.

Take `CCN(CC)c1ccc(N/C=C2\C(=O)NC(=O)N(Cc3ccco3)C2=O)cc1`: the Potency result is “inactive”.

`C[n+]1c2cc(N)ccc2cc2ccc(N)cc21`: the Potency entry was “inactive”.

Regarding `CCn1nc(-c2ccccc2)nc2c(=O)n(C)c(=O)nc1-2`, the Potency was 20 µM (active).

Take `CCCCCn1c(=O)c(C(=O)Nc2ccccc2Cl)c(O)c2ccccc21`: the Potency entry is “inactive”.

As to `CCOC(=O)[C@]12Cc3ccccc3[C@H]1N(C(C)C)C(=O)c1cc(OC)ccc12`, the Potency was 17.8 µM (active).
